An excerpt weighted towards active compounds, which were near 18% of everything screened.
TDP1 inh: blocks human tyrosyl-DNA phosphodiesterase 1; Q9NUW8; recombinant TDP1, AlphaScreen DNA substrate cleavage; Potency, µM (top dose mostly 130 µM), without a hit: at the highest dose activity change, negative = inhibition, actives largely listed as inhibitors; hit rate 0.28% among 350,000; AID 485290; further: potency means the concentration at half of the fitted maximal effect; nearly all actives have a fitted effect of over 40% in size
Target sequence (Q9NUW8 whole entry, looked up): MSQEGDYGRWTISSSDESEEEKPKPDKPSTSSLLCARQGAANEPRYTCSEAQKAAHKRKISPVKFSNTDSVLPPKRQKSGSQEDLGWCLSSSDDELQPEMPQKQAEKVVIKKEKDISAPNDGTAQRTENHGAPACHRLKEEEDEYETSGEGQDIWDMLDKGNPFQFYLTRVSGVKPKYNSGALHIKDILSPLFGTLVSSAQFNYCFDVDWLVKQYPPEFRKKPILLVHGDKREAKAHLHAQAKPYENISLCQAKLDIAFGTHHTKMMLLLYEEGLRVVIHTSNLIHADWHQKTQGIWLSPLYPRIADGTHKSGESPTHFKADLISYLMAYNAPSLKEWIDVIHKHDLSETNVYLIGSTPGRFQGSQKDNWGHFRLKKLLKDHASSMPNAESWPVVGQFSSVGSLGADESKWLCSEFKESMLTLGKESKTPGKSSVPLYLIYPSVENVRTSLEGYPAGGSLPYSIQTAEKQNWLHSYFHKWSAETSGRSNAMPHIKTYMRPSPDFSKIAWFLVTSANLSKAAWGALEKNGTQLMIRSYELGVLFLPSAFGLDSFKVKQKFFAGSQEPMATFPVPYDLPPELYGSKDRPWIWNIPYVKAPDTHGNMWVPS
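Steps: enzyme plus compound, 15 min RT; add biotin/phosphotyrosine-FITC oligonucleotide (15 nM final), react 5 min; add donor/acceptor beads (10 ug/ml final), 10 min; read AlphaScreen. Tdp1 at 1 nM final.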
Six1-Eya2 inh: inhibitors of human Six1/Eya2 interaction. hit rate 0.56% among 360,000. AID 651725. AlphaScreen GST-Six1/His-Eya2 binding, biochemical; stronger effect = lower value. activity change, % (test concentration not listed); in the data active means activity change below about -65%; inconclusive means mostly about -30% to -63%
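Six1/Eya2 binding was read as AlphaScreen signal after compounds were pinned into GST-Six1 plus His-tagged Eya2 (5X stock 250/500 nM) in pH 8.0 Tris/NaCl/TCEP buffer, beads added, then incubated 1 h, 37 C, dark.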
TDP1 cell noCPT: qHTS for Inhibitors of human tyrosyl-DNA phosphodiesterase 1 (TDP1): qHTS in cells in absence of CPT; DT40 Tdp1-/- hTDP1 cells, no CPT, ATP luminescence, 48 h; Potency, µM (highest dose often 46.2 µM), without a hit: at the highest dose activity change, negative = growth inhibition, actives largely listed as inhibitors; hit rate 15% among 420,000; AID 686978, 2013; further: potency means the concentration at half of the fitted maximal effect; nearly all actives have a fitted effect of over 55% in size
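Luminescent ATP content (CellTiter-Glo) served as the growth readout. Knockout chicken DT40 cells expressing human TDP1 were exposed to compounds without camptothecin for a minimum 48 hr at 37 °C.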
IL-1B inflam inh: inhibitors of inflammasome signaling (IL-1 beta secretion) | THP-1 LPS/ATP IL-1B secretion, AlphaLISA, 16 h; stronger effect = lower value | activity change, % at 57.5 µM | hit rate 4.7% among 360,000 | AID 743279; in the data active means activity change below about -50%; inconclusive means mostly about -30% to -49%
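THP-1 cells pretreated 1 hr with compounds (up to 57.5 uM final), then stimulated with LPS (250 ng/mL final) plus ATP (1.25 mM final); secreted IL-1B measured by AlphaLISA after 16 hr, decreased signal indicating inhibition.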
CtBP-E1A blk: CtBP/E1A binding inhibition; AlphaScreen GST-E1A/His-CtBP binding, 1536-well; stronger effect = lower value; activity change, % (test concentration not listed); hit rate 0.49% among 340,000; AID 651724; in the data active means activity change below about -65%; inconclusive means mostly about -30% to -63%
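AlphaScreen with 125 nM GST-E1A and 125 nM His-CtBP (5X stocks) in Tris pH 8.0, 300 mM NaCl, BSA, Tween 20, TCEP. Compounds preincubated 2 h at 37 deg C, then glutathione donor/nickel acceptor beads added for 1 h at 37 deg C in dark.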
DT40 TDP1 CPT: DT40-hTDP1 cell growth loss with CPT | hit rate 12% among 420,000 | Potency, µM (top dose mostly 46.2 µM), for inactives: top-dose activity change, negative = growth inhibition, usual class: inhibitors | AID 686979 | chicken DT40 Tdp1-/-;hTDP1 cells + 20 nM CPT, ATP luminescence, 48 h; further: potency means the concentration at half of the fitted maximal effect; nearly all actives have a fitted effect of over 55% in size
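Chicken DT40 Tdp1-/- cells complemented with human TDP1, 400 cells/well, exposed to compounds plus 20 nM camptothecin for at least 48 h at 37 C; viability read as ATP content by CellTiter-Glo luminescence.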
Numbers without * were called inactive; ? = inconclusive; · = no result shown; ! = a repeat was not active. Unless noted, the call rests on the fitted dose curve; in most records, active means well fitted curve in the direction sought with a large enough effect; inconclusive means small, poorly fitted or top-dose-only effect, or another doubt; inactive means no such curve, though single readings can be large; an effect the other way counts as inactive or inconclusive. On the % scale 0 is the no-effect control and ±100 the full control effect.

SMILES	TDP1 inh	Six1-Eya2 inh	TDP1 cell noCPT	IL-1B inflam inh	CtBP-E1A blk	DT40 TDP1 CPT
COC(=O)CSC1=C(C#N)C(c2cccc(OC)c2)CC(=O)N1 (stereo unspecified)	0%	-3	?	0	1	?
COc1ccc(C(NC(=O)C(C)C)c2ccc3cccnc3c2O)cc1 (stereo unspecified)	·	-89*	0.46µM*	138	-93*	0.73µM*
Cc1cccc(N2CCN(C(=O)c3ccc(N4CCCC4=O)cc3)CC2)c1C	5%	7	23µM*	-25	6	12µM*
Cc1nc(SCC(=O)N2CCC(C(N)=O)CC2)n[nH]1	0%	4	6%	32	1	6%
COc1ccc(C2=NN(C3=NN=C(N)Cc4ncnn43)C(O)(C(F)(F)F)C2)cc1 (stereo unspecified)	8%	-68*	9%	-12	-86*	15%
Cc1ccccc1NC(=O)CN1C(=S)NC(C)(C)CC1C (stereo unspecified)	0%	1	1%	17	14	-6%
COc1ccc(S(=O)(=O)NCCSCc2ccc(Cl)cc2)cc1NC(C)=O	0%	-3	26µM*	-15	0	?
COc1ccc(NS(=O)(=O)c2ccc3c(c2)NC(=O)CCS3)c(OC)c1	-4%	·	·	·	·	·
CCNC(=O)NCc1cccc(Cl)c1	3%	·	0%	·	·	-4%
CCCCNC(=O)C1C(c2ccc(OC)cc2)=Nc2ccccc2N1C(=O)c1ccncc1 (stereo unspecified)	·	-3	21µM*	-8	2	23µM*
CCCn1c(C)cc(C(=O)COC(=O)c2cc(S(=O)(=O)NCC(C)C)c(Cl)cc2Cl)c1C	2%	-13	15µM*	-3	-8	?
Cc1ccc(-c2nnc(N3CCC(C)CC3)c3ccccc23)cc1C	2%	-2	9.2µM*	-95*	-9	6.5µM*
CC(C)COc1ccc(C(=O)N(Cc2cccc(F)c2)C2CCS(=O)(=O)C2)cc1 (stereo unspecified)	5%	·	?	·	·	21µM*
Cn1c(N)c(C(=O)COC(=O)c2ccc(Cl)c(S(=O)(=O)N3CCCC3)c2)c(=O)n(C)c1=O	0%	-16	-21%	24	·	?
CCC1C(=NO)C(CC)C(c2ccccc2)NC1c1ccccc1 (stereo unspecified)	6%	-9	?	-51*	-3	?
O=C(NCc1ccccc1Cl)c1cccc(C(F)(F)F)c1	2%	15	-14%	-80*	6	3%
Cc1ccc(C(=O)NN2C(=O)c3ccc(S(=O)(=O)c4ccc(C(=O)O)cc4)cc3C2=O)cc1	0%	-5	?	16	-5	18µM*
Cc1nnc2c3ccccc3c(-c3cccc4ccccc34)nn12	0%	2	?	16	1	-28%
O=C(c1cc(-c2ccc(F)cc2)no1)N1CCN(Cc2ccc3c(c2)OCO3)CC1	·	-9	16µM*	-23	-1	?
Cc1csc2nc(O)c(C(=O)NCc3ccc4c(c3)OCO4)c(=O)n12	-3%	6	23µM*	0	0	?
COc1cc(NS(=O)(=O)c2ccc(C)c(C)c2)c(OC)cc1Cl	-3%	-1	?	8	-3	18µM*
CCOc1ccc(C(=O)NC2CCN(S(C)(=O)=O)CC2)cc1	10%	6	-11%	4	-1	-15%
NC1=NN=C(N2N=C(c3ccc(Br)cc3)CC2(O)C(F)(F)F)n2ncnc2C1 (stereo unspecified)	10%	?	-22%	-5	-8	10%
Cc1onc(-c2ccccc2)c1C(=O)NC(=S)NNC(=O)c1ccncc1	11%	-6	?	10	8	?
COC(=O)c1ccc(-c2ccco2)n1Cc1cc(C)ccc1C	5%	-6	-12%	-5	-4	-19%
CC(=O)N(Cc1ccco1)C1(C(=O)NC2CCCCC2)CCCCC1	5%	4	?	5	2	?

From PubChem BioAssay
